Only a selection was taken, and hits are over-represented in it overall.
Dicer inh: inhibitors of Dicer pre-microRNA processing, primary screen, biochemical, cat-ELCCA, chemiluminescence; z-score at 25 µM; cat-ELCCA pre-miR-21 Dicer processing; stronger effect = higher value; AID 1347074, 2019; 47,000 tested, 6% active; in the data active = z-score above about 3, passing the limit was not always enough;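 also: plate controls were vehicle for no effect and no enzyme for full effect; higher signal means more uncleaved substrate so more Dicer inhibition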
* hit, by the source's call.

SMILES	Dicer inh
Cc1ccc(-c2c3c(=O)n(C)c(=O)n(C)c3cn2C(C)(C)C)cc1	0.54
O=S(=O)(Nc1ccc(Oc2ccc(NS(=O)(=O)c3cccs3)cc2)cc1)c1cccs1	3.62*
CC(C)(C)OC(=O)NC(Cc1ccccc1)C(N)=O (stereo unspecified)	0.33
O=C(Cn1cc(C(=O)c2ccco2)c2ccccc21)NCCc1c[nH]c2ccccc12	4.01*
COc1ccc(OC)c(C(C)=O)c1OCc1ccccc1	-0.15
c1ccc(-c2ccc(-c3nc(-c4cccnc4)no3)cc2)cc1	3.16*
CNS(=O)(=O)c1cc2c(c([N+](=O)[O-])c1)-c1c(cc(S(=O)(=O)NC)cc1[N+](=O)[O-])C2=O	0.91
O=S(=O)(Nc1ccc(N2CCCCC2)cc1)c1cc(S(=O)(=O)c2ccccc2)cs1	5.31*
CCOC(=O)C(NC(=O)c1nn(-c2ccccc2)nc1C)C(=O)OCC	-0.58
CC(C)(C)C1CCc2oc3ccc(NS(=O)(=O)c4ccc(C(=O)O)cc4)cc3c2C1 (stereo unspecified)	4.15*
O=C(Nc1sc2c(c1C(=O)O)CCCC2)c1ccco1	0.04
Cc1cc(=O)[nH]c(SCC(=O)N(c2ccccc2)c2ccccc2)n1	1.3
O=C(CSc1nc2ccccc2nc1N1CCCCC1)NC1CCCCC1	1.56
C=CCn1c(NCc2cc(Cl)ccc2O)nc2ccccc21	3.89*
Cc1n[nH]c(C)c1Sc1nnnn1-c1ccccc1	-1.73
O=C1NCCCC1C(=O)N1CCN(C(=O)c2ccco2)CC1 (stereo unspecified)	-1.3
O=C(CSc1nnc(-c2ccco2)n1-c1ccc(OCc2ccccc2)cc1)c1ccccc1	-0.72
O=C(NC1CCN(Cc2ccccc2)CC1)c1cccn1CCc1ccccn1	1.43
O=C1CCCC2=C1C(c1cccnc1)N(C(=O)c1ccccc1)c1ccccc1N2 (stereo unspecified)	0.27
Cn1c2c(c(=O)n(C)c1=O)CN(CCc1ccc(Cl)c(Cl)c1)CN2	-5.59
O=S(=O)(c1ccc(-c2ccno2)s1)N1CCN(CCN2CCOCC2)CC1	1.34
CCOC(=O)c1nn(-c2ccc(Cl)cc2)c2nc3ccccc3n12	-0.37
CN1N=C(c2ccccc2)CSC1=Nc1ccc(OC(F)(F)F)cc1	-0.1
Cn1c(=O)c2c(nc(N3CCOCC3)n2Cc2ccc(Cl)cc2)n(C)c1=O	-0.46
COc1ccccc1C1CCN(c2ccc(C(F)(F)F)cc2[N+](=O)[O-])CC1	0.04
SMILES	Dicer inh
CC(C)c1ccc2oc(-c3ccc(N)cc3)nc2c1	2.47
CCCOC(=O)CSc1nc(C)cc(C)c1C#N	1.01
O=C(Oc1nsnc1N1CCOCC1)N1CCCCC1	1.49
CN(C)CCN1C(=O)C(=O)/C(=C(/O)c2ccc(Cl)cc2)C1c1ccco1 (stereo unspecified)	-0.28
Cc1ccc(-c2oc3ccc(C)cc3c(=O)c2O)cc1	-2.19
Cc1cc2n(n1)C(c1cccc(O)c1O)Nc1c(C)cccc1-2 (stereo unspecified)	2.32
CC(C(=O)OCc1cccc(Br)c1)N1C(=O)C(=O)c2ccccc21 (stereo unspecified)	0.16
O=c1c(Cc2ccccc2)c(O)c2cccc3c4ccccc4n1c23	-1.49
Cc1nc2c(cnn2-c2ccccc2)c(=O)n1/N=C/c1ccc2c(c1)OCO2	2.13
Cc1cc(F)ccc1S(=O)(=O)Nc1ccc2oc(=O)sc2c1	7.85*
O=c1oc(/C=C/c2ccco2)nc2ccccc12	17.7*
CC(C)(C)C(=O)C(C#N)=C1SCCCS1	-1.82
CN(C)c1ccc(C(O)C(=O)c2ccccc2)cc1 (stereo unspecified)	-0.12
COc1ccc(C(Nc2ccccn2)c2ccc3ccc(C)nc3c2O)cc1OC (stereo unspecified)	0.29
CCn1c(=S)[nH]c2sc(C)c(C)c2c1=O	-1.06
CC(=O)C(C)(C)OC(=O)NCCc1ccc(Cl)cc1	7.19*
COC(=O)c1cc(OC)c(OC)cc1NC(=O)CCC(=O)O	-0.09
CCN(C(=O)c1cnccc1C(F)(F)F)c1cccc(C)c1C	-0.66
O=C(Nc1ccc(N2CCOCC2)cc1)c1ccc(Oc2cc(Cl)cc(Cl)c2)o1	0.52
CCCCCc1ccc(C(=O)NCc2cccs2)cc1	-0.45
Nc1c(C(=O)c2ccc(F)c(F)c2)sc2nc3c(c(-c4cccs4)c12)CCCC3	-0.57
C=C(C)CC1C(=O)N(S(=O)(=O)c2ccc(Cl)cc2)N=C1C (stereo unspecified)	-1.62
Cc1ccccc1-n1c(N)cc(=O)n(Cc2ccco2)c1=O	1.37
O=C1CSc2nc(-c3ccccc3)c(-c3ccccc3)n21	-0.62
N#Cc1c(S/C=C(\O)c2ccc(F)cc2)nc2c(c1C(F)(F)F)CCCC2	-0.19
SMILES	Dicer inh
COc1nc(NCC(C)C)nc(Oc2ccc(=O)[nH]n2)n1	-0.42
COc1ccc(C2Nc3ccccc3-c3nnc(SC)nc3O2)cc1 (stereo unspecified)	1.49
CCSc1nnc2c(n1)OC(C)=Nc1ccc(Br)cc1-2	3.35*
S=c1[nH]c(=S)c2c3c(sc2[nH]1)CN(Cc1ccccc1)CC3	1.76
Cc1cc(C)c(CSC2=NCCN2)c(C)c1CSC1=NCCN1	-3.75
CC1CCN(C(=O)CCSc2nc(-c3ccco3)cc(C(F)(F)F)n2)CC1	0.51
COC(=O)Cc1cc(=O)n(-c2nc3ccccc3[nH]2)[nH]1	4.62*
CCOC(=O)C1=NNC2C(=O)N(c3ccccc3)C(=O)C12 (stereo unspecified)	0.66
O=[N+]([O-])c1ccc(/C=C/C2Oc3ccccc3C3CC(c4cccs4)=NN23)o1 (stereo unspecified)	6.54*
c1ccc(-c2nnc(-c3ccccn3)n2-c2ccccn2)nc1	0.75
COc1ccc(O)c(C2=NN3C(C2)c2ccccc2OC3c2ccc(O)c(OC)c2)c1 (stereo unspecified)	2.58
CCCOC(=O)C(C)Oc1ccc2c(=O)c(-c3ccc(Cl)cc3)coc2c1 (stereo unspecified)	3.25*
O=C(Oc1ccc2ccccc2c1)c1ccccc1O	0.6
CCCn1c(NCc2ccncc2)nc2ccccc21	1.3
COc1ccc(S(=O)(=O)Nc2ccc3oc4c(c3c2)C(=O)CCC4)cc1	0.14
O=C(Oc1ccc2c(=O)c(-c3ccc(Cl)cc3)c(C(F)(F)F)oc2c1)N1CCOCC1	3.96*
O=C(c1cnn2c1NC(c1ccccc1)CC2C(F)(F)F)N1CCOCC1 (stereo unspecified)	1.32
COc1ccc(OC)c(S(=O)(=O)N2CCC(C)CC2)c1	0.36
O=C(CSc1nc2ccccc2nc1N1CCOCC1)NC1CC1	2.46
COc1ccc(NC(=O)Cn2nnc3sc4c(c3c2=O)CCCC4)c(OC)c1	1.84
COc1ccc(C2Nc3ccc(C)cc3-c3cc(C)nn32)cc1O (stereo unspecified)	1.66
O=c1c(Cc2ccccc2)c(O)c2ccccc2n1-c1ccccc1	4.03*
Nc1ccccc1NC(=S)Nc1c(Cl)cccc1Cl	-0.77
COC(=O)c1ccc(NS(=O)(=O)c2ccc3c4c(cccc24)C(=O)N3)cc1	-0.47
CCOC(=O)C(=CNc1cccc(Cl)c1Cl)C(=O)OCC	-1.66
O=C1C2ON(c3ccccc3)C(c3cc(Br)ccc3O)C2C(=O)N1c1ccccc1 (stereo unspecified)	4.67*
Cc1ccc(C2CC(C(F)(F)F)n3nc(C(=O)N4CCCCC4)c(Cl)c3N2)cc1 (stereo unspecified)	0.49

Screening data from PubChem BioAssay.
